In ChEMBL document CHEMBL4513216, “Probing the Open Global Health Chemical Diversity Library for Multistage-Active Starting Points for Next-Generation Antimalarials” (ACS Infect Dis, 2020):
About 8,600 (12%) of roughly 69,000 compounds showed an effect of 50% or more. The sample holds strong results, similar compounds and a random draw of the others, so the mix is not that of the screen.

What follows are molecules tested on Plasmodium berghei (assay: Screen against P. berghei liver stage (PbLuc), transformed with Luciferase, at 10uM). Settings: tested at 10 uM.
Assay type: functional, HepG2
For `CC(NCc1cc(O)c2cccc(F)c2n1)c1ccc(S(C)(=O)=O)cc1` (stereo unspecified), the INHIBITION was 15.1%.
`Cc1ccc(CN2C[C@@H](c3ccccc3)[C@@]3(CCNC3=O)C2)o1` showed an INHIBITION of -2.46%.
With `CN(C[C@@H]1CCC[C@@H]2CN(Cc3cccnc3)C[C@@H]21)C1CC1` the INHIBITION was -5.63%.
`CCCn1c(C)c(CC(=O)NCCC(N)=O)c2c1CC(C)(C)CC2=O` gave an INHIBITION of 69.6%.
`CC(C)NC1CCc2[nH]c(=O)ccc2C1` (stereo unspecified) gave an INHIBITION of 86.2%.
In the case of `CCc1ccccc1CN1CC[C@@]2(O)CCN(S(=O)(=O)N(C)C)C[C@H]2C1`, the INHIBITION is reported as 44.6%.
With `O=C(N[C@@H]1CCN(c2nccc3ccccc23)C[C@H]1O)c1cnccn1` the INHIBITION was 5.78%.
`Cc1ccc(CN2C[C@@H]3CC[C@H]2CN(Cc2[nH]cnc2C)C3)o1` showed an INHIBITION of 24.9%.
Work on `Cc1ccc(C(=O)N2CCCC(Cn3cc(C(C)(C)N)nn3)C2)s1` (stereo unspecified) yielded an INHIBITION of 64%.
`CCCS(=O)(=O)N1CCC2(CCCN(c3ncc(F)cn3)C2)C1` (stereo unspecified) gave an INHIBITION of 41%.
`Cc1nc(NC(=O)c2c(-n3cnnn3)sc3c2CCCC3)sc1C` gave an INHIBITION of 93.7%.
In the case of `CS(=O)(=O)N1Cc2cnn(CC3CC3)c2C(COCC2CC2)C1` (stereo unspecified), the INHIBITION is reported as 53.4%.
Work on `COCCN1CCN(Cc2nc(-c3ccoc3)no2)CC1` yielded an INHIBITION of 31.1%.
`CS(=O)(=O)N1CCN(C(=O)c2cccc(Cl)c2)CC2(CNC(=O)C2)C1` (stereo unspecified) gave an INHIBITION of 13.7%.
`CC(C1CCN(Cc2ccc(OC(F)F)cc2)CC1)N1CCOCC1` (stereo unspecified) gave an INHIBITION of 33.7%.
With `CCNc1nc2cn(-c3ccc(OC(F)(F)F)cc3)c(=O)c-2c[nH]1` the INHIBITION was 45.6%.
Molecule `COCCN(CCC#N)Cn1cc(Cl)cn1` has an INHIBITION of 5.29%.
`CCOc1ccc2cc(C(=O)N3CCn4c(CC)nnc4C3)[nH]c2c1` gave an INHIBITION of 0.411%.
`CCOCC1CC2(CCN(C(=O)c3ccc4ccccc4n3)CC2)CO1` (stereo unspecified) gave an INHIBITION of -33.9%.
`Cn1cc(-c2cc(C(F)(F)F)n(CCCN)n2)cn1` was tested, and the INHIBITION was 21.9%.
Molecule `Cn1cc(-c2nnn3c2COC(CNCc2cccnc2)C3)cn1` (stereo unspecified) has an INHIBITION of 27.4%.
With `CCN(CC)S(=O)(=O)CC(=O)N1CCc2ccc(C)cc21` the INHIBITION was 57.5%.
Molecule `CCNC(=O)N1CCC(NC(=O)NCCc2cc(F)cc(F)c2)C1` (stereo unspecified) has an INHIBITION of 57.3%.
In the case of `CS(=O)(=O)N1CCC(Cc2cnc(Br)cn2)C1` (stereo unspecified), the INHIBITION is reported as -29.9%.
`CC(CNC(=O)c1cnccn1)Oc1cccc(Br)c1` (stereo unspecified) showed an INHIBITION of 10%.
With `COc1cccc(-c2nc(C)c(C(=O)N[C@H](CO)CC(C)C)s2)c1` the INHIBITION was -23.7%.
`CC(NC(=O)C1CCCC1)c1nc(-c2ccccc2)c[nH]1` (stereo unspecified) was tested, and the INHIBITION was 31.7%.
`CC(CN1CCOCC1)n1cncc1-c1cnn(Cc2ccccc2)c1` (stereo unspecified) was tested, and the INHIBITION was -3.135%.
Work on `CNC(=O)CN(C)C(=O)Cc1csc(C(C)C)n1` yielded an INHIBITION of 12.3%.
For `CC(O)CN1CCC(CNCc2cccc(Cl)c2)CC1` (stereo unspecified), the INHIBITION was 24%.
For `CNc1cncc(C2CCN(C(=O)c3cnco3)CC2)n1`, the INHIBITION was 8.53%.
`COCCNC(=O)[C@H]1CN(c2ncccn2)C[C@H]2OCC[C@@H]12` gave an INHIBITION of 55.5%.
`O=S1(=O)c2ccccc2C2(CCN(Cc3cccnc3)C2)N1CC1CC1` (stereo unspecified) was tested, and the INHIBITION was 76.5%.
Molecule `Cc1cccc(OCCC(=O)NCC2CN(C)CCO2)c1C` (stereo unspecified) has an INHIBITION of -36.85%.
`CC(Cn1ccnc1)NC(=O)NCCc1ccc(Cl)s1` (stereo unspecified) gave an INHIBITION of -5.25%.
Work on `CC(=O)NS(=O)(=O)c1ccc2c(c1)N(C)CCC2` yielded an INHIBITION of -56.6%.
`CCOCCN1CCN(CC(O)c2ccc(OC)cc2)CC1` (stereo unspecified) showed an INHIBITION of -9.39%.
`O=C(NN1CCCc2ccccc21)c1c[nH]c(=O)[nH]1` showed an INHIBITION of 32.3%.
`O=C(CCn1cccn1)NCCOc1cccc(Cl)c1` was tested, and the INHIBITION was 54.4%.
For `Cc1ccc2cnn(CCC(=O)Nc3c(C)nn(C)c3C)c2c1`, the INHIBITION was -8.19%.
`COC(=O)CC(NC(=O)c1cccc(CS(C)(=O)=O)c1)c1cccs1` (stereo unspecified) was tested, and the INHIBITION was 71.2%.
Work on `CC(=O)N1CCC(c2ccnc(Nc3ccc(C)cn3)n2)C1` (stereo unspecified) yielded an INHIBITION of -55%.
Molecule `O=S1(=O)c2cccnc2OC(Cc2ccccc2)CN1CC1CC1` (stereo unspecified) has an INHIBITION of 24.5%.
Work on `Cc1cc(=O)c(C(=O)N2CCN(C)c3ccccc3C2)c[nH]1` yielded an INHIBITION of 43.9%.
`CCC(CC)C(=O)NCc1cnn(CC)c1` showed an INHIBITION of 20.1%.
Molecule `CCN(CC)CCCNC(=O)c1nn(CC)cc1Cl` has an INHIBITION of 35.8%.
`CCN(CC)CCNC(=O)c1cnc(C(C)(C)C)s1` showed an INHIBITION of 4.88%.
`Cn1cc(CN2CCC(Cn3cc(-c4ccccc4)nn3)CC2)cn1` showed an INHIBITION of 48.8%.
In the case of `CCN(CC(=O)NC1(C)CCS(=O)(=O)C1)Cc1ccc(OC)c(F)c1` (stereo unspecified), the INHIBITION is reported as -9.37%.
Molecule `O=C(O)CCc1cc2n(n1)CCN(Cc1ccc3[nH]ccc3c1)C2` has an INHIBITION of -15.7%.
For `COc1ccc(CN2CCCN(C(=O)C(C)n3ccnc3)CC2)cc1` (stereo unspecified), the INHIBITION was 18.55%.
`CS(=O)(=O)N1C[C@@H]2COC[C@]2(C(=O)NCCc2cccs2)C1` gave an INHIBITION of 24.9%.
With `Cn1cc(CN2CCc3onc(C(=O)N4CCCC4)c3C2)cn1` the INHIBITION was 33.5%.
`O=C(NCC(=O)N1CCCC(c2ccccc2)CC1)c1ccoc1` (stereo unspecified) showed an INHIBITION of 23.4%.
In the case of `CNc1cc(C(=O)N2CCC3(CC2)Nc2ccccc2NC3=O)ccn1`, the INHIBITION is reported as 57.6%.
Molecule `Cc1ccc2c(n1)N(CCn1cccn1)CCN(C(=O)NC1CC1)C2` has an INHIBITION of 37.8%.
Molecule `CN(CC(N)=O)C(=O)c1cc(Cl)c(Cl)n1C` has an INHIBITION of 8.4%.
In the case of `CCn1cc(-n2cc3nc(N4CCCC4)[nH]cc-3c2=O)cn1`, the INHIBITION is reported as -29.6%.
In the case of `Cc1ccc(C)c(CS(=O)(=O)CC(=O)NCCCOC(C)C)c1`, the INHIBITION is reported as -2.19%.
With `Cc1cccc(OCCC(=O)N(C)CCC#N)c1C` the INHIBITION was -33.2%.
For `Cc1nc(C(C)C)sc1C(=O)NCC(C)(C)N1CCOCC1`, the INHIBITION was -20.1%.
For `CNC(=O)[C@@H](c1ccccc1OC)N1CCC[C@H]1C(=O)NC(C)(C)C`, the INHIBITION was -22.4%.
Molecule `CC(C)c1noc(CCCC(=O)NC(C)c2ccccn2)n1` (stereo unspecified) has an INHIBITION of -30.6%.
For `Cc1nc2n(n1)CC(Nc1ncnc3c1CCC3)CC2` (stereo unspecified), the INHIBITION was 41.5%.
For `CC(=O)N1CCC2(CCN(C(=O)c3ccc(F)c(C(F)(F)F)c3)C2)C1` (stereo unspecified), the INHIBITION was 17.1%.
In the case of `Cc1ccc(-n2nnc(C(=O)NCC3(CO)CC3)c2C2CC2)cc1`, the INHIBITION is reported as 33.3%.
`Cc1cnc(NC(=O)C(C)n2ccc(C(F)(F)F)n2)s1` (stereo unspecified) gave an INHIBITION of 49.1%.
`COCCNC(=O)Cn1c(-c2ccc(Cl)cc2)nc(C)c(CCO)c1=O` gave an INHIBITION of 2.29%.
With `Cc1oc(C(=O)O)cc1S(=O)(=O)Nc1cccc(Cl)c1F` the INHIBITION was -46.2%.
With `CNC(=O)NC(=O)C(C)N1CCN(C2CCCC2)CC1` (stereo unspecified) the INHIBITION was 28.7%.
Molecule `COc1cccc(CCC2CCCN(C(=O)c3n[nH]c4c3CCC4)C2)c1` (stereo unspecified) has an INHIBITION of 81.8%.
